For part of these data: Potency and affinity values are given separately. Calls of active or inactive are those of the source.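 Rule for the calls, unless noted: active = dose curve with midpoint inside tested range, moderate steepness, plateau gap beyond fit error, low compound glow and bead-link interference; inactive = the rest.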
Assays:
[1] = target: Cell division control protein 42 homolog (Homo sapiens) (UniProt P60953); experiment: activated mutant Cdc42 GTP-binding inhibitors, dose response, biochemical, multiplex bead flow cytometry, Bodipy-FL-GTP (AID 1333;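 active = fitted half-maximal concentration within the tested dose range, moderate curve steepness, a statistically real signal drop, and little compound fluorescence or tag-binding interference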)
[2] = target: Cell division control protein 42 homolog (Homo sapiens) (UniProt P60953); experiment: wildtype Cdc42 GTP-binding inhibitors, dose response, biochemical, multiplex bead flow cytometry, Bodipy-FL-GTP (AID 1334;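 active = fitted half-maximal concentration within the tested range, moderate curve steepness, significant signal drop, and little compound fluorescence or bead-linkage interference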); conditions: bead-based flow cytometry, Bodipy-FL-GTP binding to GST-Cdc42; at 100 µM (top of the series) unless noted
[3] = target: GTPase HRas (Homo sapiens) (UniProt P01112); experiment: inhibitors of GTP binding to wildtype Ras, dose response, biochemical, multiplex bead flow cytometry (AID 1335;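 active = fitted half-maximal concentration within 10 nM to 100 µM, steepness 0.5 to 2, significant signal drop, low assay interference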); conditions: bead-based flow cytometry, Bodipy-GTP binding to GST-Ras; at 100 µM (top of the series) unless noted
[4] = tested on: Ras-related protein Rab-7a (dog), GTP binding; experiment: Rab7 GTP binding inhibitors, potency, dose response, biochemical, wildtype, multiplex bead flow cytometry (AID 1336; call rule not given here)
[5] = target: Ras-related C3 botulinum toxin substrate 1 (Homo sapiens) (UniProt P63000); experiment: wildtype Rac1 GTP binding inhibitors, dose response, biochemical, multiplex bead flow cytometry (AID 1340); conditions: GST-Rac1 beads, Bodipy-FL-GTP binding; at 100 µM (top of the series) unless noted
[6] = target: GTPase HRas (Homo sapiens) (UniProt P01112); experiment: activated Ras mutant GTP binding inhibitors, dose response, biochemical, multiplex bead flow cytometry (AID 1341;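 active = dose-response curve with midpoint inside the tested range, moderate steepness, significant amplitude and little compound fluorescence or bead-attachment interference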;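 note: GST-tagged constitutively activated Ras mutant immobilized on beads and multiplexed with other GTPases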)

Sequence of GTPase HRas (Homo sapiens) (P01112 whole entry, looked up): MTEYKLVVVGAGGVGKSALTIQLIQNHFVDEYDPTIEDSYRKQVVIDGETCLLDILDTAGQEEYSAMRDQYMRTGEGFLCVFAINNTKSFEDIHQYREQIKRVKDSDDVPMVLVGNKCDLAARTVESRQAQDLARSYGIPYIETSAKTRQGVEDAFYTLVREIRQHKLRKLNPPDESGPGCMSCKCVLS
Sequence of Cell division control protein 42 homolog (Homo sapiens) (P60953 whole entry, looked up): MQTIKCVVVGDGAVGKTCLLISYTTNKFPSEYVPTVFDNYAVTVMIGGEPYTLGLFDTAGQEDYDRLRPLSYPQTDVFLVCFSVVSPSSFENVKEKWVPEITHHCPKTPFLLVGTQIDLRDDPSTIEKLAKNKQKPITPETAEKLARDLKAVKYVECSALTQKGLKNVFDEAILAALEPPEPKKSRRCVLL

Compound | outcome [1] | fluorescence, percent of control (lower = inhibition) [2] | GTP binding, percent of control [3] | outcome [4] | GTP binding signal, raw median fluorescence (lower = inhibition) (MCF (arbitrary fluorescence units)) [5] | outcome [6]
NC(=S)N=Nc1c(O)[nH]c2c(Br)cc(Br)cc12 | inactive | 32.3% | 73% | inactive | 198 | inactive
COc1ccc(CCNC(=O)C2CCCN2C(=O)NC2CCCCC2)cc1OC (stereo not given) | inactive | 50.7% | 180% | inactive | 184 | inactive
Cc1nc(-c2cnn(-c3ccccc3)c2)c2cc(C)oc2n1 | inactive | 61.7% | 140% | inactive | 140 | inactive
O=C(O)C1CSC(CCc2ccccc2)N1 (stereo not given) | inactive | 98.5% | 125% | inactive | 87.7 | inactive
O=C(Nc1ccc2nc(-c3cccs3)[nH]c2c1)c1cccs1 | inactive | 30.4% | 68.4% | inactive | 184 | inactive
COc1ccc(O)c(-c2cc(C(F)(F)C(F)F)nc(-c3ccccc3)n2)c1 | inactive | 106% | 177% | inactive | 183 | inactive
CC(C)(C)c1ccc(OCCSc2nc3ccccc3n2CC(=O)O)cc1 | inactive | 52.3% | 87.1% | inactive | 35.4 | inactive
COc1cccc(C(=O)O)c1OCc1ccccc1Br | inactive | 57% | 201% | inactive | 53.6 | inactive
O=C(Cn1cnc2cc([N+](=O)[O-])ccc2c1=O)NCCc1ccc(F)cc1 | inactive | 35.9% | 80.9% | inactive | 182 | inactive
CCCc1cc(NCc2ccccn2)n2c(nc3ccccc32)c1C#N | inactive | 30.1% | 68.2% | inactive | 167 | inactive
O=C(C#Cc1ccccc1)c1ccc([N+](=O)[O-])cc1 | inactive | 25.5% | 74.2% | inactive | 264 | inactive
Cc1cccc(Nc2nc(NCc3ccco3)c3ccccc3n2)c1 | inactive | 39.2% | 54.7% | inactive | 142 | inactive
CSc1nnc(C)c(/C=C/Nc2ccc(C)cc2)n1 | inactive | 74.9% | 144% | inactive | 155 | inactive
Cc1ccc(-n2nc3c(SCCN4CCOCC4)nnc(C)c3c2C)cc1 | inactive | 49% | 64.6% | inactive | 194 | inactive
Cc1ccc(C2=NN(S(=O)(=O)c3ccccc3)C(c3ccccc3O)C2)cc1 (stereo not given) | inactive | 50.2% | 104% | inactive | 158 | inactive
OCC(CO)(CO)NCc1ccc(-c2ccccc2)cc1 | inactive | 49.9% | 65.6% | inactive | 214 | inactive
N#C/C(=C/c1ccc(-c2cc(C(=O)O)cc(C(=O)O)c2)o1)c1nc2ccccc2s1 | inactive | 27% | 66.4% | inactive | 110 | inactive
Cc1nc2ccc(-c3nc4ccc(N)cc4[nH]3)cc2[nH]1 | inactive | 35.3% | 79.9% | inactive | 210 | inactive
Cc1cccc(CSCc2ccc(C(=O)O)o2)c1 | inactive | 58.1% | 86.9% | inactive | 28.5 | inactive
COc1cc2[nH]c(=S)nc(NCCCOC(C)C)c2cc1OC | inactive | 38.7% | 50.6% | inactive | 116 | inactive

Compound | outcome [1] | fluorescence, percent of control (lower = inhibition) [2] | GTP binding, percent of control [3] | outcome [4] | GTP binding signal, raw median fluorescence (lower = inhibition) (MCF (arbitrary fluorescence units)) [5] | outcome [6]
CSc1ncccc1C(=O)OCC(=O)N1CCOCC1 | inactive | 84.4% | 160% | inactive | 170 | inactive
O=c1c2ccccc2nc2c3ccccc3c(NCCO)nn12 | inactive | 27.1% | 65% | inactive | 165 | inactive
Cc1ccc(Sc2ncccc2C(=O)O)c(C)c1 | inactive | 78% | 78.1% | inactive | 309 | inactive
NS(=O)(=O)c1ccc(-c2ccc(/C=C3\C(=O)Nc4cc(Cl)ccc43)o2)cc1 | inactive | 38% | 78.4% | inactive | 152 | inactive
Cc1ccc(C(C)C)c(OCc2ccccc2C(=O)O)c1 | inactive | 73.5% | 87% | inactive | 48.6 | inactive
Cc1ccc([N+](=O)[O-])cc1-c1ccc(/C=C(\C#N)c2[nH]nc(N)c2C#N)o1 | inactive | 32.4% | 72.8% | inactive | 221 | inactive
O=C(COc1ncnc2cc([N+](=O)[O-])ccc12)NCc1ccc2c(c1)OCO2 | inactive | 42.7% | 56.9% | inactive | 118 | inactive
Cc1ccccc1/C=C1\SC(=S)N(/N=C/c2cc([N+](=O)[O-])ccc2O)C1=O | inactive | 34.1% | 81.2% | inactive | 228 | inactive
Oc1c(C(c2ccccn2)N2CCOCC2)ccc2cccnc12 (stereo not given) | inactive | 55.1% | 70.9% | inactive | 0 | inactive
COc1ccc(/C=C2\SC(=S)NC2=O)cc1OS(=O)(=O)c1ccc(NC(C)=O)cc1 | inactive | 30.9% | 80.1% | inactive | 261 | inactive
COc1ccccc1OCCn1cc(C(=O)O)c2cc(C)ccc21 | inactive | 62.1% | 212% | inactive | 57.3 | inactive
O=S(=O)(Cc1ccc(Cl)cc1)c1ccccc1-c1nnc(-c2ccccc2)o1 | inactive | 104% | 196% | inactive | 207 | inactive
COc1ccc(C2=Nn3c(nnc3-c3ccccc3)SC2)cc1OC | inactive | 37.5% | 86% | inactive | 214 | inactive
CSc1nsc(SC)c1NC(=O)OC1CCCCC1 | inactive | 43% | 63.4% | inactive | 196 | inactive
Cc1ccccc1CSCc1ccc(C(=O)O)o1 | inactive | 61.3% | 89.8% | inactive | 30.2 | inactive
CCOC(=O)c1c2c3c(cccc3[nH]c1=O)C(=O)c1ccccc1-2 | inactive | 35.5% | 77.9% | inactive | 176 | inactive
Cc1cccc(C)c1CNc1ncccc1C(=O)O | inactive | 59% | 215% | inactive | 56.4 | inactive
Cc1cc(N/N=C/c2ccc(O)cc2O)nc(-c2ccccc2O)n1 | inactive | 40.3% | 48.8% | inactive | 143 | inactive
O=c1c2c(-c3ccccc3)csc2nc2c3ccccc3c(NCCN3CCOCC3)nn12 | inactive | 32.1% | 66.4% | inactive | 168 | inactive
C=CCn1c(COc2ccc(F)cc2)nnc1SCC(=O)c1c[nH]c2c(CC)cccc12 | inactive | 50.5% | 60.7% | inactive | 190 | inactive

Compound | outcome [1] | fluorescence, percent of control (lower = inhibition) [2] | GTP binding, percent of control [3] | outcome [4] | GTP binding signal, raw median fluorescence (lower = inhibition) (MCF (arbitrary fluorescence units)) [5] | outcome [6]
COCCNc1nnnc2c1sc1nc(N3CCOCC3)c3c(c12)CCCC3 | inactive | 29.6% | 64.1% | inactive | 137 | inactive
Cc1nnc(SCCN2CCOCC2)c2nn(-c3ccccc3F)c(C)c12 | inactive | 48.5% | 61.1% | inactive | 196 | inactive
N#C/C(=C/c1ccc(O)c([N+](=O)[O-])c1)C(=O)Nc1ccccc1 | inactive | 31.5% | 77.4% | inactive | 193 | inactive
C/C(=N\Nc1cc(C)nc(-c2ccccc2)n1)c1cccc([N+](=O)[O-])c1 | inactive | 33.6% | 77.8% | inactive | 193 | inactive
COC(=O)c1ccc(/C=N/Nc2nc(-c3ccc(Cl)cc3Cl)cs2)cc1 | inactive | 39.1% | 81.6% | inactive | 242 | inactive
Cc1ccc(-c2ccc(/C=C(\C#N)C(=O)Nc3cc(C)nn3-c3ccccc3)o2)cc1 | inactive | 226% | 182% | inactive | 498 | inactive
CC1Cc2ccccc2N1S(=O)(=O)c1cccc(C(=O)NCCCO)c1 (stereo not given) | inactive | 38.5% | 85.5% | inactive | 323 | inactive
Cn1cc(C=C2C(=O)CC(C)(C)CC2=O)c2ccccc21 | inactive | 49.4% | 66.4% | inactive | 180 | inactive
Cc1cc(C)cc(Nc2cc(C(=O)O)c3ccccc3n2)c1 | inactive | 58.9% | 80.4% | inactive | 30.7 | inactive
COc1ccc(S(=O)(=O)N2CCCCC2)cc1NC(=O)c1ccc([N+](=O)[O-])o1 | inactive | 32.3% | 73.3% | inactive | 172 | inactive
Cc1cc(C(=O)O)sc1CNc1ccc(Cl)cc1 | inactive | 63.1% | 88.6% | inactive | 34.7 | inactive
CCCCCCOc1ccc(C#CC(=O)c2ccc([N+](=O)[O-])cc2)cc1 | inactive | 54.3% | 199% | inactive | 56.6 | inactive
Cc1nnc2ccc(-c3cccc(NC(=O)c4ccc(Br)o4)c3)nn12 | inactive | 34.5% | 81.8% | inactive | 206 | inactive
O=C(Nc1cccc(-c2ccc3nncn3n2)c1)c1ccco1 | inactive | 32.1% | 73% | inactive | 157 | inactive
O=S(=O)(N/N=C\c1cccnc1)c1ccccc1 | inactive | 53.2% | 67.9% | inactive | 227 | inactive
O=C(Cn1nc(-c2ccccc2)c2ccccc2c1=O)Nc1ccccn1 | inactive | 45.6% | 58.1% | inactive | 194 | inactive
CCC(OC(=O)c1cc2sccc2n1C)C(=O)NCc1ccco1 (stereo not given) | inactive | 54.2% | 63% | inactive | 212 | inactive
O=C(CCNS(=O)(=O)c1cccc2nsnc12)N1CCN(c2ccccn2)CC1 | inactive | 52.4% | 64.7% | inactive | 203 | inactive
COc1cc(NC(=O)c2cccs2)c(OC)cc1NC(=O)CCC(=O)Nc1cccc2ncccc12 | inactive | 32.3% | 72.4% | inactive | 144 | inactive
N#Cc1c(Nc2ccccc2)c(/C=N/N=C/c2ccccc2)c[nH]c1=O | inactive | 35.5% | 81.7% | inactive | 211 | inactive
